B2AR arrestin: qHTS assay of beta-arrestin-biased ligands of beta2-adrenergic receptor; AID 492947, 2010; actives 0.02% (n = 330,000); Beta-2 adrenergic receptor (Homo sapiens), P07550; Potency, µM (doses to about 46.1 µM), without a hit: top-dose activation, actives largely listed as activators; beta-arrestin recruitment to beta2AR, cell-based reporter;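 also: potency is read from the fitted curve at half-maximal effect; 0% = DMSO controls and full agonism = EC100 isoproterenol or metaproterenol; nearly all actives have a fitted effect of over 65% in size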
RGS4 inh: Inhibitors of Regulator of G Protein Signaling (RGS) 4: qHTS; Potency, µM (titrated, usually from 114 µM), without a hit: at the top dose activity change, negative = inhibition, most hits filed as inhibitors; Transcreener GDP fluorescence polarization, RGS4-accelerated GTP hydrolysis; Regulator of G-protein signaling 4 (Homo sapiens), P49798; AID 504845, 2011; actives 0.039% (n = 390,000); also: potency is read from the fitted curve at half-maximal effect; % is scaled to controls: 0 for no effect and ±100 for the full control effect; nearly all actives have a fitted effect of over 75% in size
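MLSMR compounds (23 nl, pin-transferred) preincubated 10 min at room temperature with a 500nM (2x) first reagent, then RGS4 at 900nM (2x) plus Transcreener GDP mix added; fluorescence polarization (620/688 nm) read before and after 90 min at 30 °C.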
BRCA1 expr up: qHTS Assay to Identify Small Molecule Activators of BRCA1 Expression. actives 1.1% (n = 380,000). Potency, µM (titrated, usually from 46.1 µM), for the others: at the highest dose activation, actives largely listed as activators. MCF7-BRCA1-FFLuc reporter, luminescence, 48 h; response scale: scaled: vehicle 0%, 10 µM genistein 100%. AID 624202, 2012; also: potency is read from the fitted curve at half-maximal effect; nearly all actives have a fitted effect of over 80% in size
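MCF7-BRCA1-FFLuc, 2000 cells/well; 2 h attach, 37 °C/5% CO2; compound 48 h; luciferase substrate 15 min; luminescence end-point. Norm. to genistein 10 microM max activation and DMSO; concentration-response curves fitted.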
DRD3 agonist: qHTS of D3 Dopamine Receptor Agonist: qHTS; D3R DiscoveRx beta-arrestin cells, luminescence, 90 min; actives 0.58% (n = 410,000); max activation, %; D(3) dopamine receptor (Homo sapiens), P35462; AID 652048, 2013; in the data active = max activation above about 30%; also: 0% is about no effect
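Agonist-mode cell screen: cells plated at 1500/well and incubated overnight at 37 °C, then exposed to library compounds for 90 min at 37 °C. Detection reagent was added for 30–60 min at room temperature, and luminescence was read.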
D3 antag: qHTS of D3 Dopamine Receptor Antagonist: qHTS. D3R cells, DiscoveRx beta-arrestin luminescence, antagonist mode; active compounds read low. max response, negative = inhibition, %. actives 2.5% (n = 360,000). D(3) dopamine receptor (Homo sapiens), P35462; in the data active = max response below about -50%; inconclusive = no clear call, values can overlap the other calls; also: % is scaled to controls: 0 for no effect and ±100 for the full control effect
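Cells plated overnight at 1500 cells/well, then exposed to library compounds with dopamine controls for 90 minutes at 37 degrees C. DiscoveRx reagent added for 30–60 minutes at room temperature; luminescence read, quantitative HTS format.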
PTHR1 ag: qHTS for PTHR1 Agonists: Primary Screen; HEK293 GP2 PTHR1 cells, GloSensor cAMP luminescence, 1 h; AID 743266, 2014; Parathyroid hormone/parathyroid hormone-related peptide receptor (Homo sapiens), Q03431; actives 0.075% (n = 410,000); Potency, µM (titrated, usually from 115 µM), without a hit: at the top dose activation, usual class: activators; also: potency is read from the fitted curve at half-maximal effect; nearly all actives have a fitted effect of over 55% in size
Target sequence (Q03431 whole entry, looked up): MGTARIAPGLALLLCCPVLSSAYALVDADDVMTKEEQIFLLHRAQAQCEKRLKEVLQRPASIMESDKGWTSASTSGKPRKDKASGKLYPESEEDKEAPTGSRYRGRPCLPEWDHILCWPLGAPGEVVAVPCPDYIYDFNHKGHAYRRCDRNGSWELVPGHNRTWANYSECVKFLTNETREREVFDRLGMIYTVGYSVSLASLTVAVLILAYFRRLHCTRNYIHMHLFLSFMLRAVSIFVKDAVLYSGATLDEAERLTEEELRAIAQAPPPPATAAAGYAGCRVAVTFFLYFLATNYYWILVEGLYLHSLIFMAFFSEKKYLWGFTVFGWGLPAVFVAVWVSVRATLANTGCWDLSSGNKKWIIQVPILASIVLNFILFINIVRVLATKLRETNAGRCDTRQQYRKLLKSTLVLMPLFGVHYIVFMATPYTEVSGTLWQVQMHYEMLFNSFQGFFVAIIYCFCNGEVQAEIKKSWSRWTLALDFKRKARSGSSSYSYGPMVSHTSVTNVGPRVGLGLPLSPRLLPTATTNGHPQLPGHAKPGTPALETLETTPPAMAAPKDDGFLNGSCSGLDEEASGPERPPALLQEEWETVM
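HEK-293-derived GP2 cells expressing PTHR1 and a GloSensor cAMP reporter, 3,000/well, plated overnight, given luciferin plus IBMX (each 0.5 mM as added) for 1 h at 37 °C, then compound for 1 h at 37 °C. Luminescence was read after 15 min at room temperature.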
* = called active by the depositor; [ ] = remark or other dose. Rows were chosen to be rich in hits. Some 3.7% of all compounds tested hit in one or more screens of this group. Unless noted, calls follow the shape of the dose curve; as a rule, active = well fitted curve in the direction sought with a large enough effect; inconclusive = small, poorly fitted or top-dose-only effect, or another doubt; inactive = no such curve, though single readings can be large; an effect the other way counts as inactive or inconclusive.

How did CC1=C[C@H](O)CC(C)(C)[C@H]1/C=C/C(C)=C/C=C/C(C)=C/C=C/C=C(C)/C=C/C=C(C)/C=C/C1=C(C)C[C@@H](O)CC1(C)C do in these assays?
DRD3 agonist: -1

What do the screens show for `CCCCn1nnnc1C(c1cc2ccccc2o1)N(Cc1ccccc1)Cc1ccccc1` (stereo not given)?
BRCA1 expr up: -16%; DRD3 agonist: 4; D3 antag: 3; PTHR1 ag: -23%

What do the screens show for `COc1cccc(C(=O)C2CCCN(Cc3cn[nH]c3C3CCCCC3)C2)c1` (stereo not given)?
B2AR arrestin: 0%; RGS4 inh: 16%; BRCA1 expr up: -11%; DRD3 agonist: -16; D3 antag: -86*; PTHR1 ag: -5%

How did O=C(NCCc1ccccc1)C1CCCN1C(=O)Nc1cccc(Cl)c1 (stereo not given) do in these assays?
B2AR arrestin: 0%; RGS4 inh: 11%; BRCA1 expr up: 1%; DRD3 agonist: -4; D3 antag: -73*; PTHR1 ag: inactive

What do the screens show for `O=[N+]([O-])c1ccccc1OCCN1CCOCC1`?
B2AR arrestin: 4%; RGS4 inh: 13%; BRCA1 expr up: -16%; DRD3 agonist: 2; D3 antag: -15; PTHR1 ag: -20%

What do the screens show for `COc1ccc(C)cc1NC(=O)CN1CCN(C/C=C/c2ccccc2)CC1`?
B2AR arrestin: 0%; RGS4 inh: 4%; BRCA1 expr up: -9%; DRD3 agonist: -1; D3 antag: -70*; PTHR1 ag: -4%

How did CC(=O)Nc1ccc(S(=O)(=O)N(C)CC(=O)OC(C)C(=O)N(C)C2CCCCC2)cc1 (stereo not given) do in these assays?
B2AR arrestin: 0%; RGS4 inh: -4%; BRCA1 expr up: 0%; DRD3 agonist: 3; D3 antag: 6; PTHR1 ag: inactive

How did Cc1cccc(Cn2c(=O)n(CC3CCC(C(=O)N4CCC(C)CC4)CC3)c(=O)c3sccc32)c1 (stereo not given) do in these assays?
RGS4 inh: -24%; DRD3 agonist: -5; PTHR1 ag: inactive

Results for CC(=O)O[C@@H](C[C@@H](C)C1=C2C[C@H](O)C3[C@@]4(C)CCC(=O)C(C)(C)C4CC[C@]3(C)[C@@]2(C)CC1)[C@H]1OC1(C)C (stereo not given in full) ?
RGS4 inh: 4%; BRCA1 expr up: -34%; DRD3 agonist: 50*; D3 antag: 10; PTHR1 ag: -23%

What do the screens show for `CCCc1[nH]nc2c1C(c1ccc(OCCN3CCOCC3)c(OC)c1)C(C#N)=C(N)O2` (stereo not given)?
B2AR arrestin: 0%; RGS4 inh: -23%; BRCA1 expr up: 44%; DRD3 agonist: 3; D3 antag: -64*; PTHR1 ag: inactive

How did CN1C(=O)c2ccccc2Sc2ccc(NC(=O)COc3ccccc3)cc21 do in these assays?
RGS4 inh: -19%; DRD3 agonist: -2; PTHR1 ag: -85%

Results for Cc1ccc(C2NC(=O)c3c(sc4c3CCN(C)C4)N2)o1 (stereo not given) ?
B2AR arrestin: 0%; RGS4 inh: -25%; BRCA1 expr up: -14%; DRD3 agonist: -6; D3 antag: 4; PTHR1 ag: inactive

How did COc1ccc(-n2nc([N+](=O)[O-])c(=NC3CCN(Cc4ccccc4)CC3)n2O)cc1 do in these assays?
B2AR arrestin: 0%; RGS4 inh: -1%; BRCA1 expr up: -29%; DRD3 agonist: -12; D3 antag: -51*; PTHR1 ag: -8%

What do the screens show for `O=C(CCNS(=O)(=O)c1ccc(Br)s1)NC1CCCC1`?
B2AR arrestin: -1%; RGS4 inh: -4%; BRCA1 expr up: -2%; DRD3 agonist: -3; D3 antag: -103*; PTHR1 ag: inactive

Results for Cc1ccc(OCC(=O)O/N=C(\N)c2ccccn2)cc1 ?
B2AR arrestin: 0%; RGS4 inh: -5%; BRCA1 expr up: 6.3µM*; DRD3 agonist: 6; D3 antag: 3; PTHR1 ag: -17%

What do the screens show for `O=C(CSc1n[nH]c(-c2cccs2)n1)N1CCN(S(=O)(=O)c2ccc3ccccc3c2)CC1`?
B2AR arrestin: 0%; RGS4 inh: -46%; BRCA1 expr up: -55%; DRD3 agonist: -2; D3 antag: -70*; PTHR1 ag: -9%[57.5 µM]

What do the screens show for `Cc1ccc(-c2n[nH]c(Cc3ccccc3)n2)cc1`?
B2AR arrestin: 0%; RGS4 inh: -5%; BRCA1 expr up: 5.6µM*; DRD3 agonist: -3; D3 antag: 2; PTHR1 ag: -43%

What do the screens show for `COc1ccc2c(c1)CCc1sc(NC(=O)c3ccco3)nc1-2`?
B2AR arrestin: 1%; RGS4 inh: -51%; BRCA1 expr up: 10µM*; DRD3 agonist: 3; D3 antag: 9; PTHR1 ag: -12%

What do the screens show for `CNCc1ccccc1OCC(=O)Nc1ccccc1`?
B2AR arrestin: 0%; RGS4 inh: 24%; BRCA1 expr up: 3%; DRD3 agonist: -20; D3 antag: -52*; PTHR1 ag: -24%

Results for O=C(CSc1ncccn1)Nc1ccc2c(c1)OCO2 ?
B2AR arrestin: -1%; RGS4 inh: -9%; BRCA1 expr up: 50%; DRD3 agonist: 10; D3 antag: 7; PTHR1 ag: inactive

Results for O=C(COc1ccc(Cl)cc1Br)NC(=O)NC1CCCC1 ?
B2AR arrestin: 0%; RGS4 inh: -9%; BRCA1 expr up: 13µM*; DRD3 agonist: -1; D3 antag: 11; PTHR1 ag: -31%

What do the screens show for `CCn1c(C)c(C)c2cc(C(=O)NCCN3CCCCCC3)ccc21`?
B2AR arrestin: -1%; RGS4 inh: 11%; BRCA1 expr up: -15%; DRD3 agonist: -18; D3 antag: -81*; PTHR1 ag: inactive

How did Nc1nc(COc2ccc3ccccc3c2)cs1 do in these assays?
RGS4 inh: 28%; BRCA1 expr up: 6.3µM*; DRD3 agonist: -8; D3 antag: -28; PTHR1 ag: -21%[57.5 µM]

How did O=C(NCc1ccco1)c1ccc2c(c1)N(Cc1cccc(Cl)c1)C(=O)c1ccccc1S2=O (stereo not given) do in these assays?
RGS4 inh: -8%; DRD3 agonist: 59*; PTHR1 ag: -21%

High-throughput results deposited in PubChem by National Center for Advancing Translational Sciences (NCATS).
